# Assay results as given in PubChem BioAssay AID1159580 (chemical genetic matrix, 2015).
# The campaign covered roughly 5,500 compounds. About 2,000 (36%) were called active. Inconclusive results (about 18%) are left out. The list shows a part of the results. Unmarked numbers belong to inactive results. Rule as the data show it: active = normalized growth mostly below about 0.91 (no sharp cut-off); inconclusive = no clear call, values can overlap the other calls; inactive = mostly above about 0.92.
# Assay: chemical genetic growth profiling, strain panel (AID 1159580);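 also: tested at 20 µM; growth read once vehicle control cultures reached saturation at 30 °C; 1 = growth at the plate median or of vehicle wells; lower values mean less growth of the strain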
# Conditions: growth OD
# [1] = S. cerevisiae deletion strains, locus YAL013W, strain DEP1, hits give low values
# [2] = S. cerevisiae deletion strains, locus YBR229C, strain ROT2, hits give low values
# [3] = S. cerevisiae deletion strains, locus YCL061C, strain MRC1, hits give low values
# [4] = S. cerevisiae deletion strains, locus YDL101C, strain DUN1, hits give low values
# [5] = S. cerevisiae deletion strains, locus YDR150W, strain NUM1, hits give low values
# [6] = S. cerevisiae deletion strains, locus YEL061C, strain CIN8, hits give low values
# [7] = S. cerevisiae deletion strains, locus YGR078C, strain PAC10, hits give low values
# [8] = S. cerevisiae deletion strains, locus YHR030C, strain SLT2, hits give low values
# [9] = S. cerevisiae deletion strains, locus YHR087W, strain rtc3, hits give low values
# [10] = S. cerevisiae deletion strains, locus YJL187C, strain SWE1, hits give low values
# [11] = S. cerevisiae deletion strains, locus YJR043C, strain POL32, hits give low values
# [12] = S. cerevisiae deletion strains, locus YJR075W, strain HOC1, hits give low values
# [13] = S. cerevisiae deletion strains, locus YKL190W, strain CNB1, hits give low values
# [14] = S. cerevisiae deletion strains, locus YLR039C, strain RIC1, hits give low values
# [15] = S. cerevisiae deletion strains, locus YLR058C, strain SHM2 (second series), hits give low values
# [16] = S. cerevisiae deletion strains, locus YLR085C, strain ARP6, hits give low values
# [17] = S. cerevisiae deletion strains, locus YLR262C, strain YPT6, hits give low values
# [18] = S. cerevisiae deletion strains, locus YML094W, strain GIM5, hits give low values
# [19] = S. cerevisiae deletion strains, locus YMR219W, strain ESC1, hits give low values
# [20] = S. cerevisiae deletion strains, locus YMR263W, strain SAP30, hits give low values
# [21] = S. cerevisiae deletion strains, locus YNL128W, strain TEP1, hits give low values
# [22] = S. cerevisiae deletion strains, locus YNL153C, strain GIM3, hits give low values
# [23] = S. cerevisiae deletion strains, locus YNL298W, strain CLA4 (second series), hits give low values
# [24] = S. cerevisiae deletion strains, locus YNL322C, strain KRE1, hits give low values
# [25] = S. cerevisiae deletion strains, locus YNR030W, strain Alg12, hits give low values
# [26] = S. cerevisiae deletion strains, locus YPL055C, strain LGE1, hits give low values
# [27] = S. cerevisiae deletion strains, locus YPL241C, strain CIN2, hits give low values
# [28] = S. cerevisiae deletion strains, locus YPR135W, strain CTF4, hits give low values
smiles,measurement,setting,value
C=C1SC(=Nc2cccc(OC)c2)N(C(=O)C(c2ccccc2)C2CCCC2)C1(C)C (centres undefined),normalized growth,[1],1.01
same,normalized growth,[2],0.971
same,normalized growth,[3],1.01
same,normalized growth,[4],1.06
same,normalized growth,[5],1.02
same,normalized growth,[6],0.963
same,normalized growth,[7],1.01
same,normalized growth,"S. cerevisiae deletion strains, locus YGR229C, strain SMI1, hits give low values",0.983
same,normalized growth,[8],1.03
same,normalized growth,[9],0.957
same,normalized growth,[10],0.999
same,normalized growth,[11],1.01
same,normalized growth,[12],1.02
same,normalized growth,[13],0.977
same,normalized growth,[14],0.922
same,normalized growth,[15],0.979
same,normalized growth,[16],1.02
same,normalized growth,[17],0.919
same,normalized growth,[18],1
same,normalized growth,[19],1
same,normalized growth,[20],1.02
same,normalized growth,[21],0.97
same,normalized growth,[22],1.03
same,normalized growth,[23],1.01
same,normalized growth,[24],0.984
same,normalized growth,[25],1.02
same,normalized growth,[26],0.997
same,normalized growth,[27],1.07
same,normalized growth,[28],1.03
same,normalized growth,"S. cerevisiae strains, strain wild type, hits give low values",0.95
CC(C)(C)c1ccc(-c2n[nH]c(=S)n2-c2cccc(C(F)(F)F)c2)cc1,normalized growth,[1],0.993
same,normalized growth,[2],1.01
same,normalized growth,[4],0.995
same,normalized growth,[5],1.01
same,normalized growth,[6],0.972
same,normalized growth,[7],0.977
same,normalized growth,[8],0.966
same,normalized growth,[9],1
same,normalized growth,[10],1.22 [resistant] (active)
same,normalized growth,[11],1.01
same,normalized growth,[12],1.24 [resistant] (active)
same,normalized growth,[13],1.01
same,normalized growth,[14],0.744 (active)
same,normalized growth,[15],1.03
same,normalized growth,[16],1.06
same,normalized growth,[17],0.884
same,normalized growth,[18],0.978
same,normalized growth,[19],1.01
same,normalized growth,[20],1
same,normalized growth,[22],1.03
same,normalized growth,[23],0.958
same,normalized growth,[24],1.01
same,normalized growth,[25],0.964
same,normalized growth,[26],0.949
same,normalized growth,[27],0.949
same,normalized growth,[28],0.829
COc1ccc(-c2n[nH]c(=S)n2-c2cccc(OC)c2)cc1,normalized growth,[1],0.987
same,normalized growth,[2],0.994
same,normalized growth,[3],0.977
same,normalized growth,[4],0.969
same,normalized growth,"S. cerevisiae deletion strains, locus YDL134C, strain PPH21, hits give low values",0.979
same,normalized growth,[5],0.977
same,normalized growth,[6],1.01
same,normalized growth,[7],0.956
same,normalized growth,[8],1.02
same,normalized growth,[9],1.02
same,normalized growth,[10],0.993
same,normalized growth,[11],0.979
same,normalized growth,[12],0.967
same,normalized growth,[14],0.944
same,normalized growth,[15],0.989
same,normalized growth,[16],0.954
same,normalized growth,[17],1
same,normalized growth,[18],1
same,normalized growth,[19],0.986
same,normalized growth,[20],1
same,normalized growth,[21],0.989
same,normalized growth,[22],0.983
same,normalized growth,[23],0.957
same,normalized growth,[24],0.978
same,normalized growth,[25],0.966
same,normalized growth,[26],0.994
same,normalized growth,[27],0.967
same,normalized growth,[28],0.904
